Experimental findings from ChEMBL document CHEMBL1157539, “Thousands of chemical starting points for antimalarial lead identification” (Nature, 2010) are described below.

What all share (format): functional
Assay [1] deals with Plasmodium falciparum. Put plainly: GSK_TCMDC: Inhibition of Plasmodium falciparum 3D7 in whole red blood cells, using parasite LDH activity as an index of growth. Test compounds present at 2uM.
Assay [2] relates to Plasmodium falciparum. Description: GSK_TCMDC: Inhibition of Plasmodium falciparum Dd2 in whole red blood cells, using parasite LDH activity as an index of growth. Test compounds present at 2uM.
Another assay has as its system HepG2. Put plainly: GSK_TCMDC: Percent inhibition of human HepG2 cell line. Test compounds present at 10uM.

What is called Inhibition is how much of the control response was suppressed. Higher therefore signals strong suppression. Turning to `O=C(/C=C/c1ccc(Cl)c(Cl)c1)NCCCCCN1CCC(NC(=O)Nc2ccc([N+](=O)[O-])cc2)CC1`, the Inhibition is given as 100% in the assay on Plasmodium falciparum [1], 2% in the assay on Plasmodium falciparum [2] and 20% in the assay on HepG2.
As for `O=C(c1ccc2ccccc2n1)N1CCCc2cc(Br)ccc21`, the Inhibition in the assay on Plasmodium falciparum [1] worked out at 97%; with Plasmodium falciparum [2], 74%; in the assay with HepG2, 19%.
Consider `CNCCNCc1ccc(-c2ccc(-c3nc4cc(F)ccc4[nH]3)s2)cc1.O=C(O)C(F)(F)F`, for which the Inhibition in the assay with Plasmodium falciparum [1] is given as 99%; in the assay with Plasmodium falciparum [2], 55%; with HepG2, 22%.
The matching figures for `Cl.O=C(Nc1cc(Cl)cc(Cl)c1)Nc1ccnc2ccccc12`: 96%, 65% and 15%.
The like results for `CN1CCN(CCCCCCNc2c3ccccc3nc3ccccc23)CC1.Cl` were, in that order, 100%, 0% and 35%.
The matching figures for `COc1ccc(CN2CCC(NCc3cccc([N+](=O)[O-])c3)CC2)cc1.O=C(O)C(F)(F)F`: 92%, 3% and 6%.
On to `O=C(O)C(F)(F)F.O=c1[nH]ccc2nc(N[C@@H]3CCNC3)nc(Nc3ccc4c(c3)S(=O)(=O)CC4)c12`, for which the Inhibition in the assay with Plasmodium falciparum [1] came out at 100%; in the assay with Plasmodium falciparum [2] it was 99%; in the assay on HepG2 it was 0%.
The matching figures for `O=C(/C=C/c1c[nH]c2ccccc12)NCCCCCN1CCC(c2c[nH]c3ccccc23)CC1`: 96%, 0% and 20%.
The matching figures for `COc1ccc(CCN(C)CCCCNC(=O)c2ccc(NC(=O)c3ccc(Cl)cc3)cc2)c(OC)c1`: 87%, 0% and 12%.
For the molecule `O=C(Nc1ccc(-c2cccc(-c3nc4cc(F)ccc4[nH]3)c2)cc1)Nc1ccc(F)c(F)c1F`, the Inhibition with Plasmodium falciparum [1] was determined as 100%; with Plasmodium falciparum [2] it was 98%; with HepG2, 70%.
The matching figures for `COc1cccc(-c2csc(C(=O)NC3CCCCN(Cc4ccc(C(C)(C)C)cc4)C3)c2)c1.O=C(O)C(F)(F)F` (stereo not given): 97%, 66% and 9%.
The like results for `Cc1cc(O)nc(NC(=N)NOCCCc2ccccc2)n1` were, in that order, 100%, 4% and 0%.
For `O=C(/C=C/c1cccc(Cl)c1)NCCCCCN1CCC(c2c[nH]c3ccccc23)CC1`, the Inhibition turned out to be 89% with Plasmodium falciparum [1], 17% in the assay with Plasmodium falciparum [2] and 46% with HepG2.
The matching figures for `CC(C)(C)c1ccc(CN2CCCCC(NC(=O)c3cc(-c4cccc(Cl)c4)cs3)C2)cc1.O=C(O)C(F)(F)F` (stereo not given): 96%, 60% and 11%.
With `CCN1CCN(c2cc(C)c3cc(NC(=O)c4cccc(C(F)(F)F)c4)ccc3n2)CC1`, the Inhibition worked out at 100% in the assay on Plasmodium falciparum [1], 85% in the assay on Plasmodium falciparum [2] and 24% in the assay on HepG2.
Consider `COc1ccc(-c2nc3c4ccccc4c4ccc(I)cc4c3[nH]2)cc1`, for which the Inhibition is 96% with Plasmodium falciparum [1], 16% with Plasmodium falciparum [2] and 4% in the assay with HepG2.
In the case of `CCCCc1cc(N2CCC(NC(C)=O)C2)nc(Nc2ccc(C)cc2)n1` (stereo not given), the Inhibition with Plasmodium falciparum [1] is on record as 95%; in the assay with Plasmodium falciparum [2], 1%; in the assay with HepG2, 2%.
On to `Cc1cccc(CNc2nc(C)cc(NCCC(=O)NCCOc3ccccc3)n2)c1.O=C(O)C(F)(F)F`, for which the Inhibition in the assay with Plasmodium falciparum [1] was determined as 98%; with Plasmodium falciparum [2], 14%; in the assay on HepG2, 18%.
As to `Cc1nnnn1-c1ccc(C(=O)N2CCC3(CC2)CN(Cc2ccc(Cl)c(Cl)c2)C(=O)O3)cc1`, the Inhibition is listed as 100% in the assay on Plasmodium falciparum [1], 99% in the assay on Plasmodium falciparum [2] and 2% in the assay on HepG2.
The like results for `Nc1c2c(nc3ccccc13)C(=Cc1ccc(O)cc1)CCC2` were, in that order, 99%, 6% and 9%.
The matching figures for `CCOC(=O)C(C)(C)Oc1ccc(C(=C2CC(C)(C)CC(C)(C)C2)c2ccc(O)cc2)cc1`: 92%, 78% and 0%.
As for `NC(=O)c1cccc(C(=O)Nc2cccc(-c3cccc(-c4nc5cc(C(F)(F)F)ccc5[nH]4)c3)c2)c1`, the Inhibition was determined as 100% with Plasmodium falciparum [1], 85% in the assay with Plasmodium falciparum [2] and 71% in the assay on HepG2.
The matching figures for `CN1CCN(c2ncnc3ccc(NC(=O)Nc4ccc(Cl)c(Cl)c4)cc23)CC1`: 100%, 89% and 7%.
The matching figures for `Cc1[nH]c(C)c(-c2ccc(-c3ccc(OCC(F)(F)F)cc3)nc2)c(=O)c1Cl`: 94%, 96% and 3%.
Take `COc1ccc2nccc([C@@H](O)CN3CCC(NCc4nc5cc(F)cc(F)c5[nH]4)CC3)c2c1.O=C(O)C(=O)O`: the Inhibition in the assay on Plasmodium falciparum [1] was 99%; with Plasmodium falciparum [2], 64%; in the assay with HepG2, 19%.
For `Clc1ccc(OCc2ccccc2)c(-c2nc(-c3nc4ncc(Br)cc4[nH]3)cs2)c1`, the Inhibition with Plasmodium falciparum [1] is recorded as 100%; with Plasmodium falciparum [2] it was 77%; with HepG2, 0%.
The like results for `Cc1cc(N2CCC(N(C)C)C2)nc(Nc2ccc(Cl)cc2)n1` (stereo not given) were, in that order, 99%, 17% and 11%.
Take `Cc1oc(-c2ccccc2)nc1CCOc1ccc(C[C@H](Nc2ccccc2C(=O)c2ccccc2)C(=O)NCc2ccccn2)cc1`: the Inhibition is listed as 88% in the assay with Plasmodium falciparum [1], 54% with Plasmodium falciparum [2] and 0% in the assay on HepG2.
The like results for `CCCCc1ccc(NC(=O)Nc2cccc(CCNCc3ccccc3)c2)cc1.O=C(O)C(F)(F)F` were, in that order, 94%, 13% and 3%.
The matching figures for `O=C(Nc1cc(C(F)(F)F)cc(C(F)(F)F)c1)c1cc(C(F)(F)F)cc(C(F)(F)F)c1`: 100%, 86% and 21%.
